ROC1-CUL1 inh: inhibitors of human ROC1-CUL1 ubiquitin ligase activity; inhibition, % at 10 µM; AID 1347404, 2020; in vitro K48 di-Ub FRET, acceptor:donor ratio, 45 min; E3 ubiquitin-protein ligase RBX1 (Homo sapiens) + Cullin-1 (Homo sapiens), P62877+Q13616; 140,000 compounds, 0.6% hits; in the data active = inhibition above about 25%
Numbers stand for hits; i = inactive. Many of the other results were omitted from the sample, so hits are more common in it than they were.

SMILES	ROC1-CUL1 inh
CC(=C/c1ccccc1)/C=C1\SC(=S)N(C(C(=O)O)c2ccccc2)C1=O (stereo not given)	105
CCn1c(CSCc2ccc(Cl)cc2)nnc1SCC(=O)Nc1nccs1	i
O=C1NN(c2cccc(F)c2)C(=O)/C1=C\c1cccc(OC(=O)c2cccs2)c1	27
COc1ccc(/C=C2\SC(=Nc3cccc(Cl)c3C)NC2=O)c(OC)c1	i
O=C(OCc1ccccc1)C1CCCN1c1nc(-c2ccc(Cl)cc2)cs1 (stereo not given)	i
COc1cc(C2C3=C(CC(C)(C)CC3=O)OC(=N)C2C#N)ccc1OCc1ccccc1 (stereo not given)	i
Cc1ccsc1/C=C1/C(=O)NC(=S)N(c2cccc(Cl)c2Cl)C1=O	54
CCn1c(COc2ccc(OC)cc2)nnc1SCC(=O)Nc1ccc(C)cc1	i
Cc1ccc(CNC(=O)c2cc(-c3ccc(C)o3)nc3ccccc23)cc1	i
Cc1ccc(N2NC(=O)/C(=C/c3ccc(F)cc3)C2=O)cc1Cl	50
COC(C(=O)NCc1c(C)ncc2c1CCN(C(=O)Cc1ccc(F)c(F)c1)C2)c1ccccc1 (stereo not given)	i
O=C(Nc1ccccc1)Oc1c(Cl)cc2oc(=O)sc2c1Br	i
Cc1ccc(C(C)C)c(OCc2nnc(SCC(=O)NC(C)c3ccccc3)n2C)c1 (stereo not given)	i
CCOc1ccc(/C=N\Nc2nc(C)c(C(C)=O)s2)cc1	i
CCOc1ccc(NC(=S)NCCO)cc1	i
Cc1sc(-c2c(C#N)c(N)nc3c2CCCC3)cc1COc1ccc(Cl)cc1	i
CC1=C(C#N)c2nc(N)c(C#N)c(C)c2/C1=C\c1cccc(F)c1	i
O=C1/C(=C/c2c(Cl)ccc([N+](=O)[O-])c2Cl)Sc2ccccc21	i
CCOc1ccc(NC(=S)Nc2ccc3nsnc3c2)cc1	50.7
Cc1nnc(Cl)c2ccccc12	i
CS(=O)(=O)C#Cc1ccccc1	52
COc1ccc(N=C2C(=Nc3ccc(OC)cc3)N(S(=O)(=O)c3ccccc3)C(=S)N2c2ccc(OC)cc2)cc1	i
O=C1NN(c2ccc(I)cc2)C(=O)/C1=C\c1ccc(O)c(O)c1	106
CN1CCN(C(=O)c2c(NC(=O)c3ccccc3)sc3c2CCCC3)CC1	i
C=CCO[C@H]1[C@H](NC(=O)C2CC2)c2ccccc2C12CCN(C(=O)c1ccc(C(F)(F)F)cc1)CC2	i
SMILES	ROC1-CUL1 inh
CC(=O)Oc1c(Br)cc2oc(=O)sc2c1Br	33.7
Cc1ccc2nc(N3C(=O)C(=O)C(C(=O)c4cc5ccccc5o4)C3c3ccccc3)sc2c1 (stereo not given)	i
O=C1C(=Nc2ccc(F)cc2)C(N2CCOCC2)C(=O)c2ccccc21 (stereo not given)	50
CC(=O)N=C1C(=O)c2ccccc2C(=O)C1N1CCN(c2ccc(F)cc2)CC1 (stereo not given)	i
O=C1C(=O)N(Cc2ccccc2)C(=S)N1Cc1ccccc1	i
C=CCOc1ccc(/C=C2\C(=O)NC(=S)N(c3cccc(Cl)c3Cl)C2=O)cc1	i
O=S(=O)(O)c1ccc2ncccc2c1	i
O=C(CC(c1ccccc1)c1ccccc1F)N1CCC(N2CCOCC2)CC1 (stereo not given)	i
CN1CCc2c(sc3nc(SCc4cccc5ccccc45)n(-c4ccccc4)c(=O)c23)C1	i
N#Cc1c(SCC(=O)c2ccc(F)cc2)nc2c(c1-c1cccnc1)CCC2	i
COc1ccc2[nH]c3c(c2c1)CCNC3c1ccccc1Cl (stereo not given)	i
COc1cc(C2C3=C(CC(C)(C)CC3=O)N(Nc3ccccc3)C(=N)C2C#N)ccc1OCc1ccccc1 (stereo not given)	i
COc1ccc(OC/C=C/CN(C)C)cc1	i
COC(=O)c1ccccc1C(=O)N1CCOC(CC2CCCCC2)C1 (stereo not given)	i
CCN(CC)c1ccc(/C=C2/N=C(c3ccc(OC)c(OC)c3)OC2=O)cc1	i
CN(C)C(=O)C(F)c1ccccc1 (stereo not given)	i
CN=C1CC=C(Br)C=C(C(=O)/C=C/c2ccc3c(c2)OCO3)C1=O	i
O=C1NC(=Nc2ccc(Br)cc2)S/C1=C\c1ccccc1O	i
CCc1ccc(-c2[nH]c3c(c2-c2sc(C)c(C(=O)OC)c2O)c(=O)[nH]c(=O)n3C)cc1	i
CCCCN(C(=O)C1CCN(C(=O)c2ccccc2F)CC1)c1ccccc1	i
Cc1[nH]n(-c2ccccc2)c(=O)c1C(c1cccc(OCc2ccc(Cl)cc2)c1)c1c(C)[nH]n(-c2ccccc2)c1=O	i
Cc1cccc2c(NCc3ccccc3F)nc(CNC(=O)CCc3nc4ccc(F)cc4[nH]3)nc12	i
CCCCCCCCCCCCCCCCCCOc1ccc(/C=C/C(=O)O)cc1I	i
COc1cccc(/C=C(\C#N)c2nc3ccc(C)cc3[nH]2)c1	i
COC(=O)c1ccc(N2NC(=O)/C(=C/c3ccc(C)cc3)C2=O)cc1	27
SMILES	ROC1-CUL1 inh
O=C1c2ccccc2C(=O)C1C(c1ccc(F)cc1)c1ccc(F)cc1	i
Nc1ncc2c3c1c(=O)c1ccccc1n3CCC2	50
C#CCN(CC=C)c1nc2nonc2nc1N1CCCC1	i
Cc1ccc(C(=O)Nc2ccc(Sc3ccc(Cl)cc3)cc2)cc1	i
Cc1ccc(Nc2ncc3c(n2)CC(c2ccco2)CC3=O)cc1 (stereo not given)	i
CCOC(=O)c1ccc(-c2ccc(/C=C3/C(=O)NN(c4ccc(C)cc4)C3=O)o2)cc1	i
Cc1ccc(OCC(=O)Nc2ccc3c(c2)oc2ccccc23)cc1C	i
Cc1[nH]n(-c2ccccc2)c(=O)c1/C=N/NC(=O)Cc1ccc(Br)cc1	i
Cc1cccc2c(C(=O)N(C)C)cc(-c3cnn(Cc4ccccc4)c3)nc12	i
CCOC(=O)C1=C(C)N=c2s/c(=C\c3ccc(I)cc3)c(=O)n2C1c1ccc(OC)cc1 (stereo not given)	i
CCOC(=O)C1(Cc2ccccc2F)CCCN(C(=O)c2ccc3c(c2)no[n+]3[O-])C1 (stereo not given)	i
O=C1C(=Nc2ccc(F)cc2)C(N2CCCCC2)C(=O)c2ccccc21 (stereo not given)	50
COc1ccc(NC2CCCN(Cc3cccn3-c3cccnc3)C2)cc1OC (stereo not given)	i
CC(C)c1ccc2c(c1)C(N1CCN(CCCC(=O)c3ccc(F)cc3)CC1)Cc1ccc(F)cc1S2 (stereo not given)	i
O=C(Nc1cc2nn(-c3ccccc3)nc2cc1Cl)c1ccccc1Br	i
O=C(Nc1cc2nn(-c3ccccc3)nc2cc1Cl)c1ccc(Br)cc1	i
CCOc1ccccc1C(c1c(C)[nH]n(-c2ccccc2)c1=O)c1c(C)[nH]n(-c2ccccc2)c1=O	45.6
COC(=O)C1C(=O)C=C(C(C)(C)C)N(c2ccccc2)C1=O (stereo not given)	i
COc1nccnc1NS(=O)(=O)c1ccc(N=CC2C(=O)N(c3ccc(C)c(C)c3)N=C2C)cc1 (stereo not given)	i
COc1ccc(NC(=O)CN(c2ccc(C34CC5CC(CC(C5)C3)C4)cc2)S(C)(=O)=O)cc1	i
O=C1C=CC(=O)c2c1c(-c1ccccc1)nn2-c1ccccc1	92
N#CC1C(O)C2CC1C1C3N=NC(C4C=CCC43)C21 (stereo not given)	i
CC(=O)Nc1sc2c(c1C(=O)c1ccccc1)CCCC2	i
COc1cc(C=C2C(=O)NC(=S)NC2=O)cc(Cl)c1OCc1ccccc1C	i

Bioassay records: PubChem BioAssay, Pan Lab, Icahn School of Medicine at Mount Sinai
